Records with an inconclusive call do not appear. A call without a number means that no potency is given here. Calls of active or inactive are those of the source. Calls follow the shape of the dose curve; as a rule, active = well fitted curve in the direction sought with a large enough effect; inconclusive = small, poorly fitted or top-dose-only effect, or another doubt; inactive = no such curve, though single readings can be large; an effect the other way counts as inactive or inconclusive.

Experimental findings from PubChem BioAssay (NCATS) are described below.

One assay in a line: qHTS assay to identify small molecule inhibitors of chordoma cells - UCH-1 (AID 1259355). Also: nearly all actives have a fitted effect of over 55% in size. The following applies: UCH-1 chordoma viability, CellTiter-Glo, 48 h, combination, with auranofin plus four topoisomerase inhibitors; series mostly up to 46.1 µM. In a few lines: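 Seed 800 cells per well; incubate overnight at 37 C, 5% CO2. Add test compounds (15 concentrations), then the auranofin–topoisomerase-agent combination. Incubate 48hr, add CellTiter-Glo, wait 30min, read luminescence.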
On the technique in general: In qHTS, concentration-response curves come from the screen itself.
Regarding `O=C(O)c1ccccc1O`, the Potency result is “inactive”. On the same count and under the same terms, then `Cc1cc2c(cc1S(N)(=O)=O)S(=O)(=O)CCC2`, with “inactive”; and `NS(=O)(=O)c1cc2c(cc1Cl)NC(CSCc1ccccc1)=NS2(=O)=O`, with “inactive”; and `O=C(Oc1ccccc1C(=O)O)c1ccccc1O`, with “inactive”. The same measure, in the same setting: then `NC(=O)N/N=C/c1ccc([N+](=O)[O-])o1`, with “inactive”; and `C[C@]12CC[C@@H]3c4ccc(O)cc4CC[C@H]3[C@@H]1CC[C@@H]2OC(=O)CCC1CCCC1`, with “inactive”. As for `C[C@](N)(Cc1ccc(O)cc1)C(=O)O`, the Potency result was “inactive”. `Oc1ccc(C(O)CNCCCCCCNCC(O)c2ccc(O)c(O)c2)cc1O` (configuration not stated): the Potency result was “inactive”.

For `CC(O)COc1ccccc1` (configuration not stated), the Potency result was “inactive”. As for `C[C@@H]1CCN(C(=O)[C@H](CCCN=C(N)N)NS(=O)(=O)c2cccc3c2NC[C@H](C)C3)[C@@H](C(=O)O)C1`, the Potency entry is “inactive”.

In the case of `COC(=O)[C@H]1[C@H]2C[C@@H]3c4[nH]c5cc(OC)ccc5c4CCN3C[C@H]2C[C@@H](OC(=O)COc2ccc(OC)cc2)[C@@H]1OC`, the Potency result is “inactive”. Still for that read-out and setting: in the case of `O=S(=O)(O)c1cc(I)c(O)c2ncccc12` it was “inactive”; in that of `CC1(C)S[C@@H]2[C@H](NC(=O)Cc3ccccc3)C(=O)N2[C@H]1C(=O)O` (tested in a mixture with another compound), “inactive”; in that of `CN1CCCCC1CCN1c2ccccc2Sc2ccc(S(C)=O)cc21` (configuration not stated), “inactive”. For the compound `COc1cc2[nH]c(=O)[nH]c(=O)c2cc1OC`, the Potency result was “inactive”.

Turning to `CCCCC/C(C=O)=C\c1ccccc1`, the Potency result is “inactive”. On the same count and under the same terms, in the case of `Oc1cccc(O)c1` it was “inactive”. Still for that read-out and setting: then `NCCNCCNCCNCCN`, with “inactive”; and `OC[C@H]1O[C@@H](O[C@@H]2[C@@H](CO)O[C@](O)(CO)[C@H]2O)[C@H](O)[C@@H](O)[C@H]1O`, with “inactive”.

For `CCCOC(=O)c1ccccc1`, the Potency result is “inactive”. On to `CC1=C(CC(=O)O)c2cc(F)ccc2/C1=C\c1ccc(S(C)=O)cc1` (configuration not stated), for which the Potency entry is “inactive”.

The next assay is described as follows: qHTS assay to identify small molecule inhibitors of chordoma cells - UCH-2 (AID 1259356). To be noted: UCH-2 chordoma viability, CellTiter-Glo ATP luminescence, 48 h; series mostly up to 46.1 µM.
For `O=C(O)c1ccccc1O`, the compound was called inactive. Consider `Cc1cc2c(cc1S(N)(=O)=O)S(=O)(=O)CCC2`, for which the compound was called inactive.

Regarding `NS(=O)(=O)c1cc2c(cc1Cl)NC(CSCc1ccccc1)=NS2(=O)=O`, the outcome was inactive. On the same count and under the same terms, in the case of `O=C(Oc1ccccc1C(=O)O)c1ccccc1O` it was “inactive”; in that of `NC(=O)N/N=C/c1ccc([N+](=O)[O-])o1`, “inactive”. Same read-out and setting: in the case of `C[C@]12CC[C@@H]3c4ccc(O)cc4CC[C@H]3[C@@H]1CC[C@@H]2OC(=O)CCC1CCCC1` it was “inactive”; in that of `C[C@](N)(Cc1ccc(O)cc1)C(=O)O`, “inactive”; in that of `Oc1ccc(C(O)CNCCCCCCNCC(O)c2ccc(O)c(O)c2)cc1O` (configuration not stated), “inactive”. Same read-out and setting: then `CC(C)(C)NCC(O)COc1ccc(NC(=O)NC2CCCCC2)cc1` (configuration not stated), with “inactive”. `CC(O)COc1ccccc1` (configuration not stated): the compound was called inactive. `C[C@@H]1CCN(C(=O)[C@H](CCCN=C(N)N)NS(=O)(=O)c2cccc3c2NC[C@H](C)C3)[C@@H](C(=O)O)C1`: the compound was called inactive.

`COC(=O)[C@H]1[C@H]2C[C@@H]3c4[nH]c5cc(OC)ccc5c4CCN3C[C@H]2C[C@@H](OC(=O)COc2ccc(OC)cc2)[C@@H]1OC`: the call was inactive. Same read-out and setting: in the case of `O=S(=O)(O)c1cc(I)c(O)c2ncccc12` it was “inactive”; in that of `O=C1O[C@H]([C@@H](O)CO)C(O)=C1O`, “inactive”. For `CC1(C)S[C@@H]2[C@H](NC(=O)Cc3ccccc3)C(=O)N2[C@H]1C(=O)O` (tested in a mixture with another compound), the result was inactive. In the case of `CN1CCCCC1CCN1c2ccccc2Sc2ccc(S(C)=O)cc21` (configuration not stated), the compound was classed as inactive. Consider `COc1cc2[nH]c(=O)[nH]c(=O)c2cc1OC`, for which the result was inactive. On the same count and under the same terms, in the case of `CCCCC/C(C=O)=C\c1ccccc1` it was “inactive”. In the case of `CN1CCOC(c2ccccc2)c2ccccc2C1` (configuration not stated), the compound was classed as inactive. Take `OCCN1CCN(CCCN2c3ccccc3Sc3ccc(Cl)cc32)CC1`: the compound was classed as inactive. Still for that read-out and setting: then `Cc1c(O)cccc1C(=O)N[C@@H](CSc1ccccc1)[C@H](O)CN1C[C@H]2CCCC[C@H]2C[C@H]1C(=O)NC(C)(C)C`, with “inactive”. In the case of `Oc1cccc(O)c1`, the outcome was inactive. The same measure, in the same setting: then `CCOC(=O)c1ccc(O)cc1`, with “inactive”; and `O=C(O)[C@@H]1CSCN1`, with “inactive”.

In the case of `C[C@H](N)[C@H](O)c1cccc(O)c1`, the outcome was inactive. Same read-out and setting: then `NCCNCCNCCNCCN`, with “inactive”; and `OC[C@H]1O[C@@H](O[C@@H]2[C@@H](CO)O[C@](O)(CO)[C@H]2O)[C@H](O)[C@@H](O)[C@H]1O`, with “inactive”; and `Nc1ccc(S(=O)(=O)Nc2ccccc2)cc1`, with “inactive”. For the compound `CCCOC(=O)c1ccccc1`, the compound was called inactive.

Regarding `O=S(=O)(O)NC1CCCCC1`, the call was inactive. In the case of `CC1=C(CC(=O)O)c2cc(F)ccc2/C1=C\c1ccc(S(C)=O)cc1` (configuration not stated), the result was inactive.
